Growth data for 14 compounds are collected here from PubChem BioAssay (NCI).

Structures are written as SMILES. This is part of a sample that, as a whole, favours compounds with a hit. Of some 83,000 tested, about 20% had one in any assay.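 How to read the values: 0–100, growth inhibition (40 = 60% inhibited); 0, no net growth; -100 to 0, cell death (-40 = 40% of starting cells died; -100 = all dead).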 Values without a mark were called inactive. Activity calls are given as the source filed them. The calls were made as follows: active = growth percent below 10; inactive = the rest.

One assay has as its system EKVX NSCLC. Description: NCI-60 one-dose screen, 48 h (100 = growth as untreated, 0 = no growth, -100 = all killed). The settings on record: 10 µM unless noted.
In the case of `COC(=O)CCCCCCCCC1(C)C=CC(C(C)O)=CC1` (centres undefined), the growth was 102%.

Take `COc1ccc(-c2nn(Cc3ccccc3)c3c2-c2oncc2CC3)cc1OC`: the growth was 67%.

For the compound `COc1ccc(CNC(=O)COc2ccc(/C=N/Nc3nc4ccccc4s3)cc2)cc1`, the growth is 52%.

For the next assay, the system named is SN12C renal. The assay is described as above. The settings on record: 10 µM unless noted.
With `COc1ccc(NC(=O)c2sc3nc(C)c(C(O)c4ccc(OC)cc4)cc3c2N)cc1` (centres undefined), the growth was 33%.

Regarding `N#Cc1c(NC(=O)c2cccc(Br)c2)sc2c1CCCC2`, the growth is 83.9%.

Regarding `Clc1ccc(C2CC(c3cccc(Nc4ccncc4)c3)=NN2c2ccccc2)cc1` (centres undefined), the growth is 76.6%.

Take `O=C(OCc1nc2nc(Cl)nc(N3CCOCC3)c2[nH]1)n1ccnc1`: the growth was 8.48% (active).

As for `CC(=O)O[C@]1(C(C)=O)CC[C@H]2[C@@H]3C=C(Cl)C4=CC(=O)CC[C@]4(C)[C@H]3CC[C@@]21C`, the growth was 97.7%.

Consider `CC(=O)c1c[nH]c2ccc(-c3ccnc(Nc4ccc(NC(=O)C5CCCC5)c(CN5CCOCC5)c4)n3)cc12`, for which the growth was -8.98% (active).

As for `O=C(N/N=C/c1cccnc1)c1ccccc1Nc1cccc(C(F)(F)F)c1`, the growth is 159%.

Regarding `CN1CCN(CCCOc2ccc3ncnc(Nc4ccc(Oc5cccc(C(F)(F)F)c5)c(Cl)c4)c3c2)CC1`, the growth is 27.1%.

Consider `CN(C)Cc1c(-c2ccccc2)[nH]c2ccccc12`, for which the growth is 99.4%.

For the compound `O=C(OC(OC(=O)c1cc(Cl)cc(Cl)c1)c1cccc2ccccc12)c1ccccc1` (centres undefined), the growth is 97.5%.

Consider `CCC(C)C(N)C(=O)NNc1n[nH]c(=S)n1N` (centres undefined), for which the growth was 99.2%.
